The nature of assay [1]: NCI Yeast Anticancer Drug Screen. Data for the rad50 strain (AID 155).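 Note: 0% = growth of vehicle-only cultures of the same strain.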 The settings on record: S. cerevisiae rad50 strain growth inhibition; at 50.0 µM; stronger effect = higher value. In a few lines:
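Inhibition values express reduced yeast growth in compound-treated cultures relative to vehicle-treated controls.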

Assay [2] can be described thus: NCI Yeast Anticancer Drug Screen. Data for the mec2-1 strain (AID 157). Particulars: S. cerevisiae mec2-1 strain, at 50.0 µM, stronger effect = higher value. In a few lines: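 Using mec2-1 yeast: add compound, measure growth, express inhibition versus vehicle-treated cultures.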
Assay [3] in a line: NCI Yeast Anticancer Drug Screen. Data for the sgs1 mgt1 strain (AID 161).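 Note: 0% = growth of cultures given vehicle only.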 The settings on record: S. cerevisiae sgs1 mgt1 strain, at 50.0 µM, stronger effect = higher value. In short, it runs like this:
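This yeast growth screen uses a strain with defined DNA-repair lesions; compound-treated growth is compared with vehicle-treated growth.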

Assay [4] can be described thus: NCI Yeast Anticancer Drug Screen. Data for the cln2 rad14 strain (AID 165).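 Note: 0% = growth equal to vehicle treated cultures.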 The settings on record: S. cerevisiae cln2 rad14 strain, at 50.0 µM, stronger effect = higher value. In short, it runs like this: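 Yeast strain cln2 rad14, bearing defects in cell cycle control and DNA repair, serves as the test system; values reflect growth inhibition compared with vehicle.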
Assay [5] is described as follows: NCI Yeast Anticancer Drug Screen. Data for the bub3 strain (AID 167). The settings on record: S. cerevisiae bub3 mutant strain, at 50.0 µM, stronger effect = higher value. In short, it runs like this: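 Steps: expose the mutant yeast strain to compound; grow alongside vehicle-treated cultures; measure growth; express inhibition against the vehicle cultures.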
A short description of assay [6]: NCI Yeast Anticancer Drug Screen. Data for the mlh1 rad18 strain (AID 175). Particulars: S. cerevisiae mlh1 rad18 strain growth inhibition; at 50.0 µM; stronger effect = higher value. In short, it runs like this:
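Steps: expose repair-defective yeast to compound; measure growth; express inhibition against vehicle-treated controls.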

Data on 20 compounds can be found in PubChem BioAssay (NCI).

Structures are written as SMILES. This is part of a sample that, as a whole, favours compounds with a hit. Of some 79,000 tested, about 15% had one in any assay. Values without a mark were called inactive. Calls of active or inactive are those of the source. Cut-off read from the data, not from the text of the source: active = growth inhibition above about 70%; inactive = the rest.

As for `CNc1ccccc1C(N)=S`, the growth inhibition is 5.9% in assay [1]; 2.5% in assay [2]; -2.95% in assay [3]; -26.1% in assay [4]; -5.55% in assay [5]; 11.8% in assay [6].

Take `Cc1ccc2oc(=O)c3c(O)c4cccc(OC5OC(C)C6O[C@@H](c7ccccc7)OC6C5OC5OC(C)C(O)C(O)C5O)c4c4oc(=O)c1c2c34` (stereo not given in full): the growth inhibition in assay [1] is 87.2% (active); in assay [2], 89.7% (active); in assay [3], 91.5% (active); in assay [4] it was 83.6% (active); in assay [5] it was 89.7% (active); in assay [6], 75.4% (active).

Consider `O=[N+]([O-])c1ccc(CS(=O)(=O)c2ccccc2)o1`, for which the growth inhibition in assay [1] is 21.4%; in assay [2], -1.45%; in assay [3], 24.5%; in assay [4], -15.9%; in assay [5], 1.15%; in assay [6] it was 4.6%.

`Cc1ccc(-n2cc(-c3ccc(Cl)cc3)c3c2N=CN2NC(c4ccco4)=NC32)cc1` (stereo not given): the growth inhibition was 5.1% in assay [1]; 14.8% in assay [2]; -13.6% in assay [3]; -12.4% in assay [4]; 11% in assay [5]; -15.3% in assay [6].

Turning to `O=C1NC(=O)C(c2ccccc2)(c2ccsc2)N1` (stereo not given), the growth inhibition was 12.3% in assay [1]; -4.3% in assay [2]; 1.95% in assay [3]; 10.6% in assay [4]; 1% in assay [5]; 13.6% in assay [6].

For `COc1ccc(N2C(=O)C3c4[nH]c5ccccc5c4C4CCCCCCC4C3C2=O)cc1` (stereo not given), the growth inhibition in assay [1] is 50.1%; in assay [2], 25.9%; in assay [3] it was 22.6%; in assay [4], -8.9%; in assay [5] it was 11.9%; in assay [6] it was 28.6%.

Take `CCN(CC)C(=O)c1ccncc1C(=O)c1ccncc1`: the growth inhibition was -1.2% in assay [1]; -3.55% in assay [2]; -8.4% in assay [3]; -14.3% in assay [4]; -1.95% in assay [5]; -10.1% in assay [6].

On to `CCCCCCCCCCCCCCCCCC(=O)OCC(COC1OC(CS(=O)(=O)O)C(O)C(O)C1O)OC(=O)CCCCCCCCCCCCCCCCC` (stereo not given), for which the growth inhibition in assay [1] was 23.6%; in assay [2], 18.4%; in assay [3], 7.2%; in assay [4], 3.25%; in assay [5], -1.95%; in assay [6], 19.6%.

For `COc1ccccc1NCC(=O)Nn1c(C)nc2ccc(S(=O)(=O)Nc3ccccc3OC)cc2c1=O`, the growth inhibition in assay [1] was 2.85%; in assay [2], -18.9%; in assay [3], 20.9%; in assay [4] it was 16.2%; in assay [5], 1.55%; in assay [6], 0.1%.

In the case of `C/C(=N\OC(=O)c1c(-c2c(Cl)cccc2Cl)noc1C)c1ccccc1O`, the growth inhibition is 1.5% in assay [1]; -23.4% in assay [2]; -1.6% in assay [3]; 12.2% in assay [4]; -21.9% in assay [5]; -4.75% in assay [6].

`C/C(CCc1cnc2ccccc2c1)=N/NC(N)=O`: the growth inhibition in assay [1] is 69.2%; in assay [2], 27.5%; in assay [3], 85.7% (active); in assay [4], 37.8%; in assay [5], 67.3%; in assay [6], 95.6% (active).

Regarding `O=S(=O)(c1ccccc1)c1cccc2c[n+]3ccccc3cc12`, the growth inhibition in assay [1] is 34.6%; in assay [2], 9.35%; in assay [3], 39.2%; in assay [4], 24.6%; in assay [5], 22.5%; in assay [6], 24.9%.

With `CC(C)C1NC(=O)CC(c2ccccc2)N(N=O)C1c1ccccc1` (stereo not given), the growth inhibition in assay [1] was -29.3%; in assay [2], -9%; in assay [3], -4.85%; in assay [4] it was -14.9%; in assay [5], -5.9%; in assay [6], -16.8%.

Turning to `O=[N+]([O-])c1ccc(OCCCCCBr)c(Cl)c1`, the growth inhibition in assay [1] was -1.95%; in assay [2], 47.1%; in assay [3] it was 70.3% (active); in assay [4], -26.7%; in assay [5], 66.2%; in assay [6], 54.7%.

As to `C[N+](C)(C)CC(=O)N/N=C(/Cc1nc2c3c(ccc2[nH]c1=O)C(=O)c1ccccc1C3=O)C(=O)Nc1ccc(Cl)c(Cl)c1`, the growth inhibition in assay [1] is 1.05%; in assay [2], -6.8%; in assay [3], -7.8%; in assay [4] it was 18.8%; in assay [5], 7.5%; in assay [6], 30.9%.

Regarding `Cc1ncc(-c2ccccc2)o1`, the growth inhibition in assay [1] was -20.2%; in assay [2], -21.2%; in assay [3] it was -1.75%; in assay [4] it was -7%; in assay [5], -19.9%; in assay [6] it was -15.7%.

With `CCC(C)NC(=O)C(C)C` (stereo not given), the growth inhibition is 2.7% in assay [1]; -3.6% in assay [2]; -2.9% in assay [3]; -32.8% in assay [4]; -3.3% in assay [5]; 16.4% in assay [6].

For `OC1(c2ccccc2)C=C(c2ccccc2)C=C(c2ccccc2)O1` (stereo not given), the growth inhibition in assay [1] is -5.95%; in assay [2] it was 10.7%; in assay [3] it was -1.05%; in assay [4], 0.9%; in assay [5] it was 8.05%; in assay [6] it was -2.55%.

Consider `CC1CCOCCCOC(=O)CCOCCC(=O)OCCCOCCCOC(=O)CCOCCC(=O)O1` (stereo not given), for which the growth inhibition in assay [1] is 0.7%; in assay [2], 2.4%; in assay [3], 5%; in assay [4], 15.9%; in assay [5], -5.95%; in assay [6] it was -4.45%.

Consider `O=P(O)(c1ccccc1Br)c1ccccc1Br`, for which the growth inhibition in assay [1] was 43.5%; in assay [2], 10.6%; in assay [3], 28%; in assay [4], 26.2%; in assay [5], 4.65%; in assay [6] it was 20.2%.
